Measured values published in PubChem BioAssay.

Assay: probe aShh binding to arrayed compounds – biochemical, biotinylated probe, 635/667 nm fluorescence, primary screen (AID 1114);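 note: probe is biotin-labelled aShh protein from a stem cell growth factor screen; measures binding of labelled protein to compounds printed on the slide; score merges feature fluorescence at 667 nm with signal-to-noise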
Details: small-molecule microarray, higher = more signal

Structure (SMILES) | composite z-score
C[C@@H]1ON(c2cccc(C(=O)OC(C)(C)C)c2)[C@H](c2ccc(Br)cc2)[C@H]1C(=O)N1C(=O)OC[C@H]1Cc1ccccc1 | 0.0756
O=C1C2C=CC(C(O)c3ccc(F)cc3)N(Nc3ccccc3F)C2C(=O)N1c1ccccc1 (stereo unspecified) | -0.0441
COc1ccc(CCN2C(=O)[C@@]3(Cc4ccccc42)c2ccccc2C(=O)N(Cc2ccccc2C(F)(F)F)[C@H]3c2ccc(CO)cc2)cc1 | 0.0796
COC(=O)[C@@]1(Cc2ccc(OC)cc2)[C@H]2c3cc(C(=O)N4CCCC4)n(Cc4ccsc4Br)c3C[C@H]2CN1C(=O)c1ccccc1 | -0.237
O=C1NC(=O)C2C1C=CC(C(O)Cc1ccccc1)N2Nc1ccc(Cl)cc1Cl (stereo unspecified) | 0.171
COC(=O)[C@@]1(Cc2ccccc2)[C@H]2c3cc(C(=O)N4CCCC4)n(CC4CC4)c3C[C@H]2CN1C(=O)c1ccccc1 | 0.834
COC(=O)[C@@]1(Cc2ccc(F)cc2)[C@H]2c3cc(C(=O)N4CCCC4)n(Cc4ccc(C)o4)c3C[C@H]2CN1C(=O)c1ccccc1 | 0.862
COc1cc2c(cc1OC)CN(C(=O)[C@H]1[C@@H]3C(=O)O[C@@H](c4ccccc4)[C@@H](c4ccccc4)N3[C@@H](c3ccc(O)cc3)[C@]13C(=O)Nc1ccc(C#CC4=CCCCC4)cc13)CC2 | -0.0146
[N-]=[N+]=Nc1ccccc1[C@H]1OC(c2ccc(OCCCO)cc2)=N[C@@]1(Cc1ccccc1)C(=O)O | 0.483
CC(C)N1C(=O)[C@@]2(Cc3ccccc31)c1ccccc1C(=O)N(C1CCCCC1)[C@H]2c1ccc(CO)cc1 | -0.195
CCOC(=O)[C@H]1C/C=C/C[C@H](C(=O)OCC)C(=O)O[C@H]2[C@@H](OC)O[C@H](CO)[C@@H](OC(=O)Nc3ccc(C#N)cc3)[C@@H]2OC1=O | 0.0062
CCCC=C(CCC)[C@@H](NS(=O)(=O)c1cccs1)c1ccc(C(=O)OC)cc1 | 0.605
COC(=O)[C@@]1(Cc2ccc(F)cc2)[C@H]2c3cc(C(=O)N(C)C)n(Cc4nc5ccccc5[nH]4)c3C[C@H]2CN1C(=O)c1ccccc1 | 0.603
CC(C)(C)OC(=O)CC[C@@]1(C(=O)NCC(O)CO)N=C(c2ccc(OCCCO)cc2)O[C@@H]1c1ccccc1N=[N+]=[N-] (stereo partly specified) | 0.13
CCOc1cc(C(O)C2C=CC3C(=O)N(c4ccccc4)C(=O)C3N2Nc2ccccc2)ccc1O (stereo unspecified) | 0.191
CN1C(=O)C2C=CC(C(O)Cc3ccccc3)N(Nc3ccccc3)C2C1=O (stereo unspecified) | -0.153
COC(=O)C(CC#Cc1ccc2c(c1)[C@]1(C(=O)N2)[C@H](c2ccc(O)cc2)N2[C@H](c3ccccc3)[C@H](c3ccccc3)OC(=O)[C@H]2[C@@H]1C(=O)Nc1nc2ccccc2s1)C(=O)OC | 0.191
COc1ccc(C(=O)Nc2ccc(CN3C(=O)[C@@]4(O[C@@H](CCO)[C@H]([Si](C)(C)c5ccc(OC)cc5)[C@H]4C)c4ccccc43)cc2)cc1 | -0.0146
COCCOC(=O)N1C(=O)[C@@]2(c3cc(C#Cc4ccc(OC)cc4)ccc31)[C@H](C(=O)N1CCCCCCC1)[C@H]1C(=O)O[C@H](c3ccccc3)[C@H](c3ccccc3)N1[C@@H]2c1ccc(OCCO)cc1 | 2.15
O=C1O[C@H](c2ccccc2)[C@H](c2ccccc2)N2[C@H]1[C@@H](C(=O)O)[C@]1(C(=O)Nc3ccc(C#CCCO)cc31)[C@H]2c1ccc(O)cc1 | -0.0324
CC(C)(C)C(=O)N[C@@H](c1ccc(Cl)cc1)[C@]1(C)C[C@H]1C1CCCCC1 | 0.838
O=C(NCc1ccccc1)[C@@]1(Cc2ccccc2)N=C(c2ccc(OCCCO)cc2)O[C@H]1c1ccccc1 | -0.181
CC(C)(C)OC(=O)CC[C@@]12N=C(c3ccc(OCCCO)cc3)O[C@@H]1c1ccccc1N(CCS(=O)(=O)c1ccccc1)C2=O | -0.0035
[N-]=[N+]=NCc1ccccc1[C@@H]1OC(c2ccc(OCCCO)cc2)=N[C@]1(Cc1ccccc1N=[N+]=[N-])C(=O)N1CCOCC1 | 0.686
COCCOC(=O)N1C(=O)[C@@]2(c3cc(C#CC4(O)CCCCCC4)ccc31)[C@H](c1ccc(O)cc1)N1[C@H](c3ccccc3)[C@H](c3ccccc3)OC(=O)[C@H]1[C@@H]2C(=O)Nc1nc2ccccc2s1 | -0.131
COCCOC(=O)N1C(=O)[C@@]2(c3cc(C#CC4=CCCCC4)ccc31)[C@H](C(=O)N1CCc3cc(OC)c(OC)cc3C1)[C@H]1C(=O)O[C@H](c3ccccc3)[C@H](c3ccccc3)N1[C@@H]2c1ccc(OCCO)cc1 | -0.428

Assay: probe aNog binding to arrayed compounds – biochemical, biotinylated probe, 635/667 nm fluorescence, primary screen (AID 1115);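 note: probe is biotinylated aNog protein used at 0.15 µg/mL for 1 h at 4 C; z-score combines 667 nm fluorescence of each spot with its signal to noise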
Details: small-molecule microarray, higher = more signal

Structure (SMILES) | composite z-score
O=C1[C@H]2C=C(Br)[C@H](C[C@@H]2c2ccccc2)[C@@]12CO2 | -0.461
COc1ccc(C#Cc2ccc3c(c2)[C@]2(C(=O)N3)[C@H](c3ccccc3OCCO)N3[C@H](c4ccccc4)[C@H](c4ccccc4)OC(=O)[C@H]3[C@@H]2C(=O)O)cc1 | 1.52
O=C1O[C@H](c2ccccc2)[C@H](c2ccccc2)N2[C@H]1[C@@H](C(=O)N1CCN(c3ncccn3)CC1)[C@]1(C(=O)Nc3ccc(C#CC4=CCCCC4)cc31)[C@H]2c1ccc(O)cc1 | 0.113
C=CC[C@@]1(C(N)=O)N=C(c2ccc(OCCCO)cc2)O[C@@H]1c1ccccc1CN=[N+]=[N-] | 0.661
COC(=O)[C@@]1(Cc2ccccc2)[C@H]2c3cc(C(=O)N4CCCC4)n(Cc4nc5ccccc5[nH]4)c3C[C@H]2CN1C(=O)c1ccccc1 | 2.15
O=C1O[C@H](c2ccccc2)[C@H](c2ccccc2)N2[C@H]1[C@@H](C(=O)O)[C@]1(C(=O)Nc3ccc(C#CC4=CCCCC4)cc31)[C@H]2c1ccccc1OCCO | 0.948
COCCOC(=O)N1C(=O)[C@@]2(c3cc(C#Cc4ccc(OC)cc4)ccc31)[C@H](c1ccccc1OCCO)N1[C@H](c3ccccc3)[C@H](c3ccccc3)OC(=O)[C@H]1[C@@H]2C(=O)N1CCN(c2ncccn2)CC1 | 0.121
C=C/C=C/[C@H]1C(=C)CN([C@@H](Cc2ccccc2)C(=O)OC)[C@@H]1[C@H](O)Cc1ccccc1 | -0.0624
C=CCOC(=O)[C@H]1[C@@H]2C(=O)O[C@@H](c3ccccc3)[C@@H](c3ccccc3)N2[C@@H](c2ccc(OCCOC(=O)[C@@H]3C[C@@H]4C(=O)N[C@@H](CCCC[N+](C)(C)C)C(=O)N4[C@@H]3c3ccc(O)cc3)cc2)[C@]12C(=O)Nc1ccccc12 | -0.13
C[C@@H]1ON(c2cccc(C(=O)OC(C)(C)C)c2)[C@H](c2ccc(Br)cc2)[C@H]1C(=O)N1C(=O)OC[C@H]1Cc1ccccc1 | 1.09
O=C1C2C=CC(C(O)c3ccc(F)cc3)N(Nc3ccccc3F)C2C(=O)N1c1ccccc1 (stereo unspecified) | 1.34
COc1ccc(CCN2C(=O)[C@@]3(Cc4ccccc42)c2ccccc2C(=O)N(Cc2ccccc2C(F)(F)F)[C@H]3c2ccc(CO)cc2)cc1 | -0.258
COC(=O)[C@@]1(Cc2ccc(OC)cc2)[C@H]2c3cc(C(=O)N4CCCC4)n(Cc4ccsc4Br)c3C[C@H]2CN1C(=O)c1ccccc1 | 1.48
O=C1NC(=O)C2C1C=CC(C(O)Cc1ccccc1)N2Nc1ccc(Cl)cc1Cl (stereo unspecified) | 0.155
COC(=O)[C@@]1(Cc2ccccc2)[C@H]2c3cc(C(=O)N4CCCC4)n(CC4CC4)c3C[C@H]2CN1C(=O)c1ccccc1 | 2.57
COC(=O)[C@@]1(Cc2ccc(F)cc2)[C@H]2c3cc(C(=O)N4CCCC4)n(Cc4ccc(C)o4)c3C[C@H]2CN1C(=O)c1ccccc1 | -0.632
COc1cc2c(cc1OC)CN(C(=O)[C@H]1[C@@H]3C(=O)O[C@@H](c4ccccc4)[C@@H](c4ccccc4)N3[C@@H](c3ccc(O)cc3)[C@]13C(=O)Nc1ccc(C#CC4=CCCCC4)cc13)CC2 | -0.315
[N-]=[N+]=Nc1ccccc1[C@H]1OC(c2ccc(OCCCO)cc2)=N[C@@]1(Cc1ccccc1)C(=O)O | -0.0277
CC(C)N1C(=O)[C@@]2(Cc3ccccc31)c1ccccc1C(=O)N(C1CCCCC1)[C@H]2c1ccc(CO)cc1 | -0.399
CCOC(=O)[C@H]1C/C=C/C[C@H](C(=O)OCC)C(=O)O[C@H]2[C@@H](OC)O[C@H](CO)[C@@H](OC(=O)Nc3ccc(C#N)cc3)[C@@H]2OC1=O | -0.113
CCCC=C(CCC)[C@@H](NS(=O)(=O)c1cccs1)c1ccc(C(=O)OC)cc1 | 1.41
COC(=O)[C@@]1(Cc2ccc(F)cc2)[C@H]2c3cc(C(=O)N(C)C)n(Cc4nc5ccccc5[nH]4)c3C[C@H]2CN1C(=O)c1ccccc1 | 0.485
CC(C)(C)OC(=O)CC[C@@]1(C(=O)NCC(O)CO)N=C(c2ccc(OCCCO)cc2)O[C@@H]1c1ccccc1N=[N+]=[N-] (stereo partly specified) | 1.71
CCOc1cc(C(O)C2C=CC3C(=O)N(c4ccccc4)C(=O)C3N2Nc2ccccc2)ccc1O (stereo unspecified) | 0.387
CN1C(=O)C2C=CC(C(O)Cc3ccccc3)N(Nc3ccccc3)C2C1=O (stereo unspecified) | 0.338
COC(=O)C(CC#Cc1ccc2c(c1)[C@]1(C(=O)N2)[C@H](c2ccc(O)cc2)N2[C@H](c3ccccc3)[C@H](c3ccccc3)OC(=O)[C@H]2[C@@H]1C(=O)Nc1nc2ccccc2s1)C(=O)OC | 0.535
COc1ccc(C(=O)Nc2ccc(CN3C(=O)[C@@]4(O[C@@H](CCO)[C@H]([Si](C)(C)c5ccc(OC)cc5)[C@H]4C)c4ccccc43)cc2)cc1 | 0.0395
COCCOC(=O)N1C(=O)[C@@]2(c3cc(C#Cc4ccc(OC)cc4)ccc31)[C@H](C(=O)N1CCCCCCC1)[C@H]1C(=O)O[C@H](c3ccccc3)[C@H](c3ccccc3)N1[C@@H]2c1ccc(OCCO)cc1 | 2.9
O=C1O[C@H](c2ccccc2)[C@H](c2ccccc2)N2[C@H]1[C@@H](C(=O)O)[C@]1(C(=O)Nc3ccc(C#CCCO)cc31)[C@H]2c1ccc(O)cc1 | 1.08
CC(C)(C)C(=O)N[C@@H](c1ccc(Cl)cc1)[C@]1(C)C[C@H]1C1CCCCC1 | 2.13
